Results published in PubChem BioAssay (NCATS).
Inconclusive results are not listed. Active and inactive are the calls of the source. Calls follow the shape of the dose curve; as a rule, active = well fitted inhibition curve with a large enough effect; inconclusive = small, poorly fitted or top-dose-only effect; inactive = flat fitted curve, though single readings scatter. Bridge positions count the residues as written; N and C are the ends. Square brackets hold non-standard residues; d marks the D form. Peptide text beside a SMILES is read from it. * marks the point of attachment. Ileψ(thiazoline)Cys = CC[C@H](C)[C@H](N)C1=N[C@H](C(=O)*)CS1; d(aIle) = CC[C@H](C)[C@@H](N)C(=O)O; dOrn = NCCC[C@@H](N)C(=O)O

Tested on: TAB113
Test: qHTS profiling for inhibitors of Plasmodium falciparum proliferation (AID 504749); also: nearly all actives have a fitted effect of over 60% in size;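 as to activity, negative = inhibition: 0% = DMSO vehicle and full inhibition = artemisinin control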
Conditions: P. falciparum in erythrocytes, SYBR Green DNA, 72 h; series mostly up to 12.8 µM; activity, negative = inhibition: at the top concentration
Summary of the method: (§1)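 In a 72 h erythrocytic culture (37 C, humidified, 5% CO2) at 2.5% hematocrit and 0.3% starting parasitemia, compounds were tested; SYBR Green I in detergent lysis buffer stained parasite DNA overnight.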
Potency is read from the fitted curve at half-maximal effect.

Row | SMILES | activity, negative = inhibition | Potency
1 | C[C@@H]1C[C@H]2[C@@H]3C[C@H](F)C4=CC(=O)C=C[C@@]4(C)[C@]3(F)[C@H](O)C[C@]2(C)[C@@]1(O)C(=O)CO | 10.7% (inactive) | 
2 | C[C@H](O)Cn1cnc2c1c(=O)n(C)c(=O)n2C | 12% (inactive) | 
3 | CCCCC[C@H](O)/C=C\[C@@H]1[C@H](O)CC(=O)[C@@H]1CCCCCCC(=O)O | -9.08% (inactive) | 
4 | CC(=C(CCOP(=O)(O)O)SC(=O)c1ccccc1)N(C=O)Cc1cnc(C)nc1N | 5.52% (inactive) | 
5 | NC[C@@H]1O[C@@H](O[C@H]2[C@H](O)[C@H](O[C@@H]3O[C@H](CO)[C@@H](O)[C@H](N)[C@@H]3O)[C@@H](N)C[C@H]2N)[C@H](N)C[C@@H]1O | 0.474% (inactive) | 
6 | CCc1c(C)[nH]c2c1C(=O)[C@H](CN1CCOCC1)CC2 | 10.8% (inactive) | 
7 | CC[C@H](C)[C@H](N)C1=N[C@H](C(=O)N[C@@H](CC(C)C)C(=O)N[C@@H](CCC(=O)O)C(=O)N[C@@H](C(=O)N[C@H]2CCCCNC(=O)[C@@H](CC(N)=O)NC(=O)[C@@H](CC(=O)O)NC(=O)[C@@H](Cc3cnc[nH]3)NC(=O)[C@@H](Cc3ccccc3)NC(=O)[C@@H]([C@@H](C)CC)NC(=O)[C@@H](CCCN)NC2=O)[C@@H](C)CC)CS1 ({Ileψ(thiazoline)Cys}-LE[d(aIle)]K[dOrn][d(aIle)][dF][dH][dD][dN]; lactam 4-C) | 7.43% (inactive) | 
8 | O=C(N/N=C\c1ccc([N+](=O)[O-])o1)c1ccc(O)cc1 |  | 3.16 µM (active)
9 | CCOC(=O)O[C@@H](C)OC(=O)[C@@H]1N2C(=O)[C@@H](NC(=O)[C@@H](N)c3ccccc3)[C@H]2SC1(C)C | 1.52% (inactive) | 
10 | Cc1ccsc1/C=C\C1=NCCCN1C | 6.51% (inactive) | 
11 | O=C(O)COCCN1CCN([C@@H](c2ccccc2)c2ccc(Cl)cc2)CC1 | -5.72% (inactive) | 
12 | C#C[C@]1(O)CC[C@@H]2[C@H]3CCC4=CCCC[C@@H]4[C@@H]3CC[C@@]21C | 4.19% (inactive) | 
13 | CC1(C)[C@@H](OC(=O)CCC(=O)O)CC[C@@]2(C)[C@H]1CC[C@@]1(C)[C@H]2C(=O)C=C2[C@H]3C[C@](C)(C(=O)O)CC[C@]3(C)CC[C@@]21C | 7.38% (inactive) | 
14 | C[C@H](CCC(=O)O)[C@H]1CC[C@@H]2[C@@H]3[C@@H](O)C[C@H]4C[C@@H](O)CC[C@@]4(C)[C@H]3CC[C@@]21C | -28.9% (inactive) | 

Tested on: TAB165
Test: as above
Conditions: P. falciparum in erythrocytes, SYBR Green DNA, 72 h; series mostly up to 12.8 µM; activity, negative = inhibition: at the top concentration
Summary of the method: as §1

Row | SMILES | activity, negative = inhibition | Potency
15 | C[C@@H]1C[C@H]2[C@@H]3C[C@H](F)C4=CC(=O)C=C[C@@]4(C)[C@]3(F)[C@H](O)C[C@]2(C)[C@@]1(O)C(=O)CO | 7.89% (inactive) | 
16 | C[C@H](O)Cn1cnc2c1c(=O)n(C)c(=O)n2C | 16.3% (inactive) | 
17 | CCCCC[C@H](O)/C=C\[C@@H]1[C@H](O)CC(=O)[C@@H]1CCCCCCC(=O)O | -14.4% (inactive) | 
18 | CC(=C(CCOP(=O)(O)O)SC(=O)c1ccccc1)N(C=O)Cc1cnc(C)nc1N | 9.22% (inactive) | 
19 | NC[C@@H]1O[C@@H](O[C@H]2[C@H](O)[C@H](O[C@@H]3O[C@H](CO)[C@@H](O)[C@H](N)[C@@H]3O)[C@@H](N)C[C@H]2N)[C@H](N)C[C@@H]1O | 1.07% (inactive) | 
20 | CCc1c(C)[nH]c2c1C(=O)[C@H](CN1CCOCC1)CC2 | 10% (inactive) | 
21 | CCC(=O)OCC(=O)[C@@]1(OC(=O)CC)[C@H](C)C[C@@H]2[C@@H]3[C@H]([C@@H](O)C[C@@]21C)[C@]1(C)C=CC(=O)C=C1C[C@@H]3Cl |  | 3.98 µM (active)
22 | CC[C@H](C)[C@H](N)C1=N[C@H](C(=O)N[C@@H](CC(C)C)C(=O)N[C@@H](CCC(=O)O)C(=O)N[C@@H](C(=O)N[C@H]2CCCCNC(=O)[C@@H](CC(N)=O)NC(=O)[C@@H](CC(=O)O)NC(=O)[C@@H](Cc3cnc[nH]3)NC(=O)[C@@H](Cc3ccccc3)NC(=O)[C@@H]([C@@H](C)CC)NC(=O)[C@@H](CCCN)NC2=O)[C@@H](C)CC)CS1 ({Ileψ(thiazoline)Cys}-LE[d(aIle)]K[dOrn][d(aIle)][dF][dH][dD][dN]; lactam 4-C) | 2.03% (inactive) | 
23 | O=C(N/N=C\c1ccc([N+](=O)[O-])o1)c1ccc(O)cc1 |  | 3.16 µM (active)
24 | CCOC(=O)O[C@@H](C)OC(=O)[C@@H]1N2C(=O)[C@@H](NC(=O)[C@@H](N)c3ccccc3)[C@H]2SC1(C)C | 8.72% (inactive) | 
25 | Cc1ccsc1/C=C\C1=NCCCN1C | 13.4% (inactive) | 
26 | O=C(O)COCCN1CCN([C@@H](c2ccccc2)c2ccc(Cl)cc2)CC1 | -6.58% (inactive) | 
27 | C#C[C@]1(O)CC[C@@H]2[C@H]3CCC4=CCCC[C@@H]4[C@@H]3CC[C@@]21C | -1.59% (inactive) | 
28 | CC1(C)[C@@H](OC(=O)CCC(=O)O)CC[C@@]2(C)[C@H]1CC[C@@]1(C)[C@H]2C(=O)C=C2[C@H]3C[C@](C)(C(=O)O)CC[C@]3(C)CC[C@@]21C | 7.52% (inactive) | 
29 | C[C@H](CCC(=O)O)[C@H]1CC[C@@H]2[C@@H]3[C@@H](O)C[C@H]4C[C@@H](O)CC[C@@]4(C)[C@H]3CC[C@@]21C | -23.9% (inactive) | 

Tested on: W2
Test: as above
Conditions: P. falciparum in erythrocytes, SYBR Green DNA, 72 h; series mostly up to 12.8 µM; activity, negative = inhibition: at the top concentration
Summary of the method: as §1

Row | SMILES | activity, negative = inhibition | Potency
30 | C[C@@H]1C[C@H]2[C@@H]3C[C@H](F)C4=CC(=O)C=C[C@@]4(C)[C@]3(F)[C@H](O)C[C@]2(C)[C@@]1(O)C(=O)CO | -5.18% (inactive) | 
31 | C[C@H](O)Cn1cnc2c1c(=O)n(C)c(=O)n2C | 6.15% (inactive) | 
32 | CC(=C(CCOP(=O)(O)O)SC(=O)c1ccccc1)N(C=O)Cc1cnc(C)nc1N | 8.95% (inactive) | 
33 | NC[C@@H]1O[C@@H](O[C@H]2[C@H](O)[C@H](O[C@@H]3O[C@H](CO)[C@@H](O)[C@H](N)[C@@H]3O)[C@@H](N)C[C@H]2N)[C@H](N)C[C@@H]1O | 10.2% (inactive) | 
34 | CCc1c(C)[nH]c2c1C(=O)[C@H](CN1CCOCC1)CC2 | -0.333% (inactive) | 
35 | C=C1c2c(Cl)ccc(O)c2C(O)=C2C(=O)[C@@]3(O)C(O)=C(C(N)=O)C(=O)[C@@H](N(C)C)[C@@H]3[C@@H](O)[C@H]12 |  | 6.42 µM (active)
36 | CCC(=O)OCC(=O)[C@@]1(OC(=O)CC)[C@H](C)C[C@@H]2[C@@H]3[C@H]([C@@H](O)C[C@@]21C)[C@]1(C)C=CC(=O)C=C1C[C@@H]3Cl |  | 1.61 µM (active)
37 | CC[C@H](C)[C@H](N)C1=N[C@H](C(=O)N[C@@H](CC(C)C)C(=O)N[C@@H](CCC(=O)O)C(=O)N[C@@H](C(=O)N[C@H]2CCCCNC(=O)[C@@H](CC(N)=O)NC(=O)[C@@H](CC(=O)O)NC(=O)[C@@H](Cc3cnc[nH]3)NC(=O)[C@@H](Cc3ccccc3)NC(=O)[C@@H]([C@@H](C)CC)NC(=O)[C@@H](CCCN)NC2=O)[C@@H](C)CC)CS1 ({Ileψ(thiazoline)Cys}-LE[d(aIle)]K[dOrn][d(aIle)][dF][dH][dD][dN]; lactam 4-C) | -3.3% (inactive) | 
38 | O=C(N/N=C\c1ccc([N+](=O)[O-])o1)c1ccc(O)cc1 |  | 1.81 µM (active)
39 | C[C@@H](CNC1CCCCC1)OC(=O)c1ccccc1 |  | 2.28 µM (active)
40 | CCOC(=O)O[C@@H](C)OC(=O)[C@@H]1N2C(=O)[C@@H](NC(=O)[C@@H](N)c3ccccc3)[C@H]2SC1(C)C |  | 5.73 µM (active)
41 | Cc1cccc(CN2CCN([C@@H](c3ccccc3)c3ccc(Cl)cc3)CC2)c1 |  | 3.22 µM (active)
42 | Cc1ccsc1/C=C\C1=NCCCN1C | -1.19% (inactive) | 
43 | O=C(O)COCCN1CCN([C@@H](c2ccccc2)c2ccc(Cl)cc2)CC1 |  | 4.55 µM (active)
44 | C#C[C@]1(O)CC[C@@H]2[C@H]3CCC4=CCCC[C@@H]4[C@@H]3CC[C@@]21C | 11.5% (inactive) | 
45 | CC1(C)[C@@H](OC(=O)CCC(=O)O)CC[C@@]2(C)[C@H]1CC[C@@]1(C)[C@H]2C(=O)C=C2[C@H]3C[C@](C)(C(=O)O)CC[C@]3(C)CC[C@@]21C | 0.334% (inactive) | 
46 | C[C@H](CCC(=O)O)[C@H]1CC[C@@H]2[C@@H]3[C@@H](O)C[C@H]4C[C@@H](O)CC[C@@]4(C)[C@H]3CC[C@@]21C | -0.501% (inactive) | 
47 | CN1CCO[C@H](c2ccccc2)c2ccccc2C1 |  | 2.03 µM (active)
